# aSyn UTR inh: MLPCN primary screen, SNCA 5' untranslated region; inhibition, % (tested at 7.5 µM); AID 1813, 2009; 300,000 tested, 0.82% active; alpha-synuclein 5'UTR reporter, inhibitor activity; in the data active = inhibition above about 60%;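 note: H4 neuroglioblastoma cells stably carrying SNCA 5'UTR luciferase fusion; 0% = DMSO wells and 100% = positive control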
# Gli-Sufu antag: Gli-Sufu pathway antagonists, primary screen, luciferase luminescence, Sufu-KO-LIGHT cells, uHTS; Sufu-KO-LIGHT fibroblasts, Gli luciferase reporter luminescence; inhibition, % at 5 µM; 340,000 tested, 0.74% active; AID 588413, 2011;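 active = inhibition above about 55%, limit read from the data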;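 note: 0% = DMSO-treated cells and 100% = wells with medium but no cells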
# KLF5 inhibitor: KLF5 expression inhibitors, primary screen, DLD-1 cells, luminescence; DLD-1 KLF5 promoter-luciferase reporter; AID 1700, 2009; inhibition, % at 5 µM; 290,000 tested, 0.23% active;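 active = inhibition above a per-plate limit of that plate's mean compound inhibition plus 3 SD, cut at about 60% in these data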;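 note: 0% = DMSO wells and 100% = LY294002 at 200 µM; higher means less KLF5 promoter-driven luciferase light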
# Jurkat NFkB inh: inhibitors of induced NF-kB luciferase reporter, primary screen, TCR NF-kB activation inhibitor project, cell-based, luminescence, uHTS; Jurkat, PMA/ionomycin-induced NF-kB luciferase reporter; inhibition, % at 4 µM; AID 435003, 2010; 330,000 tested, 0.53% active; in the data active = inhibition above about 50%
# 697 NFkB inh: inhibitors of PMA/ionomycin-induced NF-kB reporter, 697 cells, primary screen, B-cell NF-kB inhibitor project, cell-based, luminescence, uHTS; 697 B-cell NF-kB luciferase reporter, 16 h; 330,000 tested, 0.33% active; inhibition, % at 4 µM; in the data active = inhibition above about 35%
# Mdm2-MdmX inh: inhibitors of human Mdm2-MdmX association, primary screen, cell-based, luminescence, split luciferase, SaOS-2, uHTS; inhibition, % at 8 µM; AID 485346, 2010; SaOS-2 split-luciferase Mdm2/MdmX complementation; Protein Mdm4 (Homo sapiens) + E3 ubiquitin-protein ligase Mdm2 (Homo sapiens), …; 330,000 tested, 3% active;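 active = inhibition of at least 50% at 8 µM in the primary screen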
# Target sequence (O15151 whole entry, looked up): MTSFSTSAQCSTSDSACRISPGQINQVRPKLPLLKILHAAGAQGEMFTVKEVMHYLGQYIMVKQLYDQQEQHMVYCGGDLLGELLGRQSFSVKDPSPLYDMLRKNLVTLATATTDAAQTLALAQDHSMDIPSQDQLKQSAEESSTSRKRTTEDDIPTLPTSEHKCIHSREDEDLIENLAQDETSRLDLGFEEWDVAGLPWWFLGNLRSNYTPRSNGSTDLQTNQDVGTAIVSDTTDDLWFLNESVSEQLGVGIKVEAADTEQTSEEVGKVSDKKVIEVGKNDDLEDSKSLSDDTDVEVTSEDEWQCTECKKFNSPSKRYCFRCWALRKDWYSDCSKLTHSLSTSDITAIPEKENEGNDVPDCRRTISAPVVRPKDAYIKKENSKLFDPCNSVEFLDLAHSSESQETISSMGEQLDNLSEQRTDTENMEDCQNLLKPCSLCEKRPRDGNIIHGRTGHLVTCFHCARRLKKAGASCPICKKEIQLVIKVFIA
# Target sequence (Q00987 whole entry, looked up): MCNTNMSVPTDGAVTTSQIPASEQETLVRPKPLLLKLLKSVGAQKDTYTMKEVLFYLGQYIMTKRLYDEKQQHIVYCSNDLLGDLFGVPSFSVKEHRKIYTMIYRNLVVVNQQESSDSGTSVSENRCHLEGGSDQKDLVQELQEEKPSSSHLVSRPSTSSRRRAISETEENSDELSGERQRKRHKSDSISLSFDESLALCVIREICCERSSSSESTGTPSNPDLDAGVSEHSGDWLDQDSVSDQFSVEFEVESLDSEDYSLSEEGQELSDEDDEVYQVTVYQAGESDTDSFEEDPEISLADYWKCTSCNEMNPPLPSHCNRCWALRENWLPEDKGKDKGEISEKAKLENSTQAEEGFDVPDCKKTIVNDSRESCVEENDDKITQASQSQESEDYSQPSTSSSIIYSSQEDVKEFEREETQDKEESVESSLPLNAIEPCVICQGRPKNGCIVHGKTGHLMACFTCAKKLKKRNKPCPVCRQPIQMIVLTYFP
# Mdm2 MdmX conf: Mdm2-MdmX complex disruptors, retested hits, confirmation, luminescence, single concentration; shares compounds with Mdm2-MdmX inh; Mdm2-MdmX binding, luminescent assay; inhibition, % at 8 µM; 10,000 tested, 55% active; AID 489028, 2010; in the data active = inhibition above about 40%
# FLuc counter: full-length luciferase signal inhibition, confirmation, counter-screen for Mdm2/MdmX interaction inhibitor project, cell-based, single concentration, SaOS-2 | inhibition, % at 8 µM | AID 504607, 2011 | SaOS-2 full-length luciferase counterscreen, luminescence | shares compounds with Mdm2-MdmX inh | 6,200 tested, 77% active;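 active = mean inhibition at 8 µM reaching about 37%, which flags the compound as non-specific, limit read from the data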;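 note: p53-null SaOS-2 cells with luciferase driven by a doxycycline-inducible promoter; compound on cells about two nights before reading with doxycycline added after day one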
# Starred values were filed as active, the others as inactive; x = not tested or not shown. Hits are enriched below; roughly 4.1% of the tested compounds scored in any of these assays.
SMILES,aSyn UTR inh,Gli-Sufu antag,KLF5 inhibitor,Jurkat NFkB inh,697 NFkB inh,Mdm2-MdmX inh,Mdm2 MdmX conf,others
Clc1cccc2c1Sc1ccccc1CC2N1CCNCC1 (stereo not given),-1,6,1,7,-17,66*,73*,FLuc counter=47*
COc1ccc(NC(=O)COc2ccc(C(=O)OCC(=O)N(C(C)C)C(C)C)cc2OC)cc1,13,-14,-29,-13,15,16,x,
COc1cc(/C=C/C(=O)OCC(=O)NCc2ccco2)ccc1O,-30,17,x,22,-1,54*,45*,FLuc counter=83*
COc1ccc(N2CC(C(=O)N[C@@H](CC(C)C)C(=O)NC3CCCC3)CC2=O)cc1 (stereo not given in full),-3,-8,-39,-1,-3,5,x,
Cc1cc(Nc2cccc([N+](=O)[O-])c2)c2ccccc2n1,-1,33,-25,21,-24,-19,x,
O=C(Oc1c(CN2CCOCC2)cc(Cl)c2cccnc12)c1ccc(F)cc1,65*,22,-22,9,-2,52*,49*,FLuc counter=42*
COc1ccc(CCN2CC(C(=O)N(C)CC(=O)Nc3ccc(Cl)c(C(F)(F)F)c3)CC2=O)cc1OC (stereo not given),x,2,x,9,1,21,x,
COc1ccccc1CNC(=O)CCCOc1cc(=O)n(C)c2ccccc12,19,14,0,3,-2,59*,34,
COc1ccc(C)cc1Nc1n[n+](-c2ccccc2)c(-c2c(Cl)cccc2Cl)s1,54,8,5,-5,-19,95*,89*,FLuc counter=55*
COc1ccc(-c2nc3ccccc3[nH]2)cc1,26,-97,-11,-59,-157,-67,x,
Cc1cc(C(=O)CSc2nnc(N)s2)c(C)n1CCc1ccc(Cl)cc1,-36,-4,-7,-15,12,3,x,
CN1/C(=C\C(=O)c2cccc(S(=O)(=O)N3CCCCC3)c2)C(C)(C)c2ccccc21,-6,5,0,-2,3,14,x,
Cc1ccc(C)c(C(=O)Cn2ncc(Cl)c(Cl)c2=O)c1,13,30,-12,11,-10,97*,84*,FLuc counter=32
COc1ccc(C(=O)Nc2ccc(NC(=O)c3cccs3)cc2)cc1Cl,-11,6,-11,-8,-1,20,x,
CCN(CC)c1ccc(/C=N/n2c(C)nc3ccccc3c2=O)cc1,-58,-5,-35,-7,2,16,x,
CC1CCN(CCc2nc3cc(NC(=O)COc4ccc(Cl)cc4)ccc3n2C)CC1,29,36,-13,5,0,57*,35,
Cc1cccc(COCC(Cc2ccccc2)N2CCN(C(=O)c3cc(Cl)cc(Cl)c3)CCC2=O)c1 (stereo not given),29,20,-20,-2,-18,50*,27,
COCCN(C(=O)C1CCCC1)c1c(N)n(Cc2ccccc2)c(=O)[nH]c1=O,-7,-3,-23,-4,7,9,x,
Cc1ccsc1C(=O)OC(C)C(=O)NC1CCCCC1C (stereo not given),x,-5,x,8,19,-3,x,
O=C(O)CSc1nnc2c(n1)[nH]c1ccccc12,-13,4,-6,-39,-22,-30,x,
O=C(CCN1C(=O)c2ccccc2C1=O)NCc1ccc(Cl)cc1,2,4,-4,-1,-7,-23,x,
O=C(CN(Cc1ccc(Br)cc1)S(=O)(=O)c1ccccc1)NCc1cccnc1,8,-6,-39,-20,-66,-9,x,

# Screens (PubChem)
